The values that follow come from PubChem BioAssay (NCI).

About 83,000 compounds went through this panel and 20% of them were active in at least one assay; those are over-represented in the sample as a whole.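 Activity criterion: percent growth below 10, measured after cells in 96-well plates were exposed to a single compound concentration for 48 hours.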 A number with no mark means an inactive call. Calls of active or inactive are those of the source.

Some test systems named below: SK-MEL-2 melanoma; EKVX NSCLC; SN12C renal; UO-31 renal; TK-10 renal; ACHN renal; CAKI-1 renal; A498 renal; CCRF-CEM leukemia; MOLT-4 leukemia; SR leukemia; RPMI-8226 leukemia; OVCAR-8 ovarian; OVCAR-5 ovarian; OVCAR-4 ovarian; SK-OV-3 ovarian; IGROV1 ovarian; OVCAR-3 ovarian; HS 578T breast; NCI/ADR-RES ovarian.
Holding throughout (assay): NCI-60 one-dose screen, 48 h (100 = growth as untreated, 0 = no growth, -100 = all killed)
Common to all, as to conditions: 10 µM unless noted

Take `O=C(Nc1ccccc1)c1sc(-c2cccc(C(F)(F)F)c2)cc1O`: the growth with SK-MEL-2 melanoma was 33.4%; in the experiment on EKVX NSCLC, 81.5%; in the experiment on SN12C renal, 83.7%; in the experiment on UO-31 renal, 77.6%; in the experiment with TK-10 renal, 96.5%; with ACHN renal it was 79.5%. Besides, the growth was 74.6% in the experiment on CAKI-1 renal; 51.2% with A498 renal; 87.4% with CCRF-CEM leukemia; 87.7% with MOLT-4 leukemia; 62.5% in the experiment with SR leukemia; 35.5% in the experiment on RPMI-8226 leukemia. Moreover, the growth is 66% in the experiment on OVCAR-8 ovarian; 104% in the experiment on OVCAR-5 ovarian; 76.1% with OVCAR-4 ovarian; 74.6% in the experiment with SK-OV-3 ovarian; 66.5% with IGROV1 ovarian; 53.1% with OVCAR-3 ovarian. Moreover, the growth was 63.8% in the experiment with HS 578T breast and 83.2% in the experiment with NCI/ADR-RES ovarian.

On to `Cc1cc(C(c2ccccc2)c2ccccc2)ccc1NS(=O)(=O)c1ccccc1`, for which the growth with SK-MEL-2 melanoma was 104%; in the experiment with EKVX NSCLC, 83.5%; in the experiment on SN12C renal it was 95.3%; in the experiment on UO-31 renal, 82.3%; in the experiment on TK-10 renal, 123%; in the experiment with ACHN renal, 106%. Moreover, the growth was 89.3% in the experiment on CAKI-1 renal; 102% in the experiment on A498 renal; 82.4% with CCRF-CEM leukemia; 59.7% in the experiment on MOLT-4 leukemia; 74.7% with SR leukemia; 71% with RPMI-8226 leukemia. Besides, the growth with OVCAR-8 ovarian is 101%; in the experiment on OVCAR-5 ovarian it was 114%; in the experiment on OVCAR-4 ovarian, 98.5%; in the experiment on SK-OV-3 ovarian, 109%; with IGROV1 ovarian it was 123%; with OVCAR-3 ovarian, 108%. Further, the growth in the experiment on HS 578T breast is 89.8%; in the experiment with NCI/ADR-RES ovarian it was 82.8%.

Turning to `CSc1ncc(C)c(Nc2ccc(Cl)cc2)n1`, the growth in the experiment with SK-MEL-2 melanoma was 103%; in the experiment on EKVX NSCLC it was 77.4%; with SN12C renal, 102%; in the experiment with UO-31 renal, 76.4%; in the experiment with TK-10 renal it was 95.6%; with ACHN renal, 103%. Also, the growth in the experiment with CAKI-1 renal is 91%; with A498 renal it was 88.5%; in the experiment on CCRF-CEM leukemia, 96.5%; with MOLT-4 leukemia, 82.5%; in the experiment with SR leukemia, 89.9%; with RPMI-8226 leukemia, 102%. For the same compound, the growth in the experiment with OVCAR-8 ovarian is 104%; in the experiment on OVCAR-5 ovarian, 112%; with OVCAR-4 ovarian it was 99.8%; in the experiment with SK-OV-3 ovarian it was 126%; with IGROV1 ovarian, 85.8%; with OVCAR-3 ovarian, 111%. In addition, the figures for the growth in the experiment with HS 578T breast and with NCI/ADR-RES ovarian were 94.9% and 98.1%, respectively.

In the case of `CN(CCC(=O)/C(=C\c1ccccc1)c1ccc(Cl)cc1)Cc1ccccc1`, the growth was 58.4% with SK-MEL-2 melanoma; 86.8% in the experiment with EKVX NSCLC; -9.91% (active) in the experiment with SN12C renal; -40.9% (active) in the experiment on UO-31 renal; 51.8% with TK-10 renal; -43.3% (active) with ACHN renal. Further, the growth in the experiment with CAKI-1 renal was 22.5%; in the experiment on A498 renal, 46.1%; with CCRF-CEM leukemia, -7.82% (active); with MOLT-4 leukemia, 6.05% (active); in the experiment on SR leukemia, -1.56% (active); with RPMI-8226 leukemia it was -11.3% (active). The growth in the experiment with OVCAR-8 ovarian was 11.8%; in the experiment with OVCAR-5 ovarian, 25.2%; in the experiment with OVCAR-4 ovarian, 89.7%; in the experiment on SK-OV-3 ovarian, 120%; with IGROV1 ovarian, 14.4%; with OVCAR-3 ovarian, 1.15% (active). For the same compound, the growth in the experiment with NCI/ADR-RES ovarian was 24%.

`Cc1cc(=O)[nH]c(N/N=C/c2cc(Br)ccc2O)n1`: the growth was 26.9% in the experiment on SK-MEL-2 melanoma; 9.68% (active) with EKVX NSCLC; 48.1% in the experiment on SN12C renal; -3.92% (active) with UO-31 renal; 45% with TK-10 renal; 14.5% with ACHN renal. The growth was -5.73% (active) in the experiment with CAKI-1 renal; 42.2% in the experiment on A498 renal; 22.8% in the experiment with CCRF-CEM leukemia; 15.3% in the experiment with MOLT-4 leukemia; 28.4% in the experiment on SR leukemia; 31.2% with RPMI-8226 leukemia. For the same compound, the growth with OVCAR-8 ovarian is 16.7%; with OVCAR-5 ovarian, 39.1%; in the experiment on OVCAR-4 ovarian, 7.34% (active); in the experiment with SK-OV-3 ovarian, 19.1%; with IGROV1 ovarian, -0.435% (active); with OVCAR-3 ovarian, 6.58% (active). Besides, the figures for the growth with HS 578T breast and in the experiment on NCI/ADR-RES ovarian were 69% and 10.2%, respectively.

`O=C1c2ccccc2C(=O)c2cc(Cn3cc[n+](Cc4ccc5ccccc5c4)c3)ccc21`: the growth in the experiment with SK-MEL-2 melanoma was 89.1%; in the experiment on EKVX NSCLC, 70.9%; in the experiment with SN12C renal it was 74.4%; in the experiment with UO-31 renal, 82.5%; in the experiment on TK-10 renal it was 107%; in the experiment with ACHN renal, 108%. The growth in the experiment with CAKI-1 renal was 96.5%; in the experiment on A498 renal, 98.3%; in the experiment with CCRF-CEM leukemia, 71%; with MOLT-4 leukemia, 79.1%; in the experiment on SR leukemia, 73.7%; in the experiment with RPMI-8226 leukemia it was 17.2%. Also, the growth was 89.5% in the experiment on OVCAR-8 ovarian; 84.6% with OVCAR-5 ovarian; 58.7% in the experiment on OVCAR-4 ovarian; 105% with SK-OV-3 ovarian; 29.6% with IGROV1 ovarian; 40.8% with OVCAR-3 ovarian. Besides, the values for the growth with HS 578T breast and in the experiment with NCI/ADR-RES ovarian were 92.6% and 104%, respectively.

Regarding `CC(=O)OCCc1ccccc1`, the growth was 99.6% with SK-MEL-2 melanoma; 96.2% with EKVX NSCLC; 95% in the experiment with SN12C renal; 97.8% with UO-31 renal; 106% in the experiment on TK-10 renal; 100% in the experiment with ACHN renal. For the same compound, the growth is 77.1% in the experiment with CAKI-1 renal; 95.5% in the experiment on A498 renal; 105% with CCRF-CEM leukemia; 91.9% in the experiment on MOLT-4 leukemia; 85.3% in the experiment with SR leukemia; 93.5% in the experiment on RPMI-8226 leukemia. Moreover, the growth is 98.7% in the experiment with OVCAR-8 ovarian; 91.2% with OVCAR-5 ovarian; 106% in the experiment with OVCAR-4 ovarian; 102% in the experiment with SK-OV-3 ovarian; 101% in the experiment on IGROV1 ovarian; 137% with OVCAR-3 ovarian. The growth is 104% in the experiment with HS 578T breast and 86.3% in the experiment on NCI/ADR-RES ovarian.

For `COc1cc(NC(=O)c2cc(O)c(CC=C(C)C)c(O)c2)cc2c1O[C@]1(C)CC[C@@H](O)C(C)(C)[C@H]1C2`, the growth was 14.7% in the experiment with SK-MEL-2 melanoma; 41% with EKVX NSCLC; 65.3% in the experiment with SN12C renal; -11.9% (active) with UO-31 renal; 56.4% in the experiment with TK-10 renal; 36.2% in the experiment with ACHN renal. The growth is 19.6% in the experiment on CAKI-1 renal; -2.7% (active) with A498 renal; 13% with CCRF-CEM leukemia; -8.24% (active) in the experiment with MOLT-4 leukemia; 14.1% with SR leukemia; -29.3% (active) in the experiment with RPMI-8226 leukemia. The growth in the experiment on OVCAR-8 ovarian is 54%; in the experiment with OVCAR-5 ovarian it was 61.8%; with OVCAR-4 ovarian, 51.5%; in the experiment with SK-OV-3 ovarian, 21.5%; with IGROV1 ovarian, 52.5%; in the experiment on OVCAR-3 ovarian, 31.6%. Also, the growth with HS 578T breast is 13.1%; with NCI/ADR-RES ovarian, 96.4%.
